This is an account of results in PubChem BioAssay (EPA / NIEHS).

Structures are written as SMILES. Records with an inconclusive call do not appear. The source made the active and inactive calls. How the source made its calls: active means hit-call score of the fitted dose curve at least 0.9, where 1 is the maximum; inconclusive means response in the unintended direction; inactive means score below 0.9.

This assay can be described thus: TOX21_p53_BLA_p4_viability: Viability Assessment in the Tox21 HCT-116 p53 Agonism Beta-lactamase Assay, Phase 4 (AID 2283597).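 Further: hits lower the luminescence signal meaning cytotoxicity.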 The procedure, abridged:
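Viability is taken as cellular ATP: after 16 h compound exposure of HCT116 cells and a 2 h room-temperature CCF4-AM substrate step, CellTiter-Glo reagent is added and luminescence is measured 30 min later.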
`CCCCCCCCCCCCC(=O)O`: the outcome was inactive. In the case of `Cc1ccc(NC(=O)N(C)C)cc1NC(=O)N(C)C`, the result was inactive. Still for that read-out and setting: as for `OC[C@@H](O)[C@@H](O)CO`, the entry is “inactive”; as for `NC(=O)CCCCC(N)=O`, “inactive”. Take `OCC(S)CS` (stereo unspecified): the compound was classed as inactive.

In the case of `CC1CCCO1` (stereo unspecified), the outcome was inactive.

As for `C=CC1=C(C(=O)O)N2C(=O)[C@@H](NC(=O)/C(=N\O)c3csc(N)n3)[C@H]2SC1` (stereo in doubt), the compound was called inactive. On the same count and under the same terms, the same measure for `CC(=NO)C(C)=NO`: “inactive”.

The AC50 is the concentration giving half of the maximal activity seen. `CN(C)CCCN1c2ccccc2Sc2ccc(C(F)(F)F)cc21`: the AC50 is 36.2 µM (active). With `O=C(O)CONC(=O)c1ccccc1`, the call was inactive. On to `C[C@H](CCC(=O)O)[C@H]1CC[C@H]2[C@@H]3[C@H](O)C[C@@H]4C[C@H](O)CC[C@]4(C)[C@H]3C[C@H](O)[C@]12C`, for which the outcome was inactive. As for `CCc1ncnc2cc(OC)c(OC)cc12`, the result was inactive. As to `CC(C)n1nc(-c2cc3cc(O)ccc3[nH]2)c2c(N)ncnc21`, the AC50 is 11.6 µM (active). For `CNCc1ccccc1`, the compound was called inactive. On the same count and under the same terms, the same measure for `CC(C)[N+](C)(C)CC(O)COc1cccc2ccccc12` (stereo unspecified): “inactive”. Same read-out and setting: the same measure for `CC(=O)N1C[C@H](O)C[C@H]1C(=O)O`: “inactive”; for `NS(=O)(=O)c1cc(C2(O)NC(=O)c3ccccc32)ccc1Cl` (stereo unspecified): “inactive”; for `CC(C(=O)O)c1cccc(C(=O)c2ccccc2)c1` (stereo unspecified): “inactive”. In the case of `NCCOCCN`, the compound was classed as inactive. The same measure, in the same setting: as for `C=C1CC2C3CCC4=CC(=O)C=C[C@]4(C)[C@@]3(F)[C@@H](O)C[C@]2(C)[C@@]1(O)C(=O)COC(C)=O` (stereo partly specified), the entry is “inactive”; as for `CCOC(=O)[C@H](CCc1ccccc1)N[C@@H](C)C(=O)N1[C@H](C(=O)O)C[C@H]2CCCC[C@@H]21`, “inactive”.
